These results are taken from PubChem BioAssay AID1347131 (National Center for Advancing Translational Sciences (NCATS), 2019).

Molecules are shown by their SMILES. Screen size: about 410,000 compounds; about 2,000 (0.49%) were called active. Where a call stands in place of a potency, no number is given. Another 8% or so got no clear call; they are omitted. Calls come from the whole dose curve; tested in HEK293 reporter line. This excerpt belongs to a sample that is enriched for actives.
Potency is the fitted concentration of half-maximal effect.

The nature of this assay: qHTS Assay for Foot and Mouth Disease Virus Antivirals: Primary Screen against the MLPCN compound library. Note: nearly all actives have a fitted effect of over 55% in size. The settings on record: FMDV antiviral cell-based qHTS; series mostly up to 57.9 µM. In general terms: qHTS replaces the single test concentration by a dilution series.
Take `Cc1ccccc1-c1nc(CN2CCC(C(=O)NC3CCN(Cc4ccccc4)CC3)CC2)c(C)o1`: the Potency entry is “inactive”. Consider `O=C(/C=C/Nc1ccc(F)cc1F)c1ccco1`, for which the Potency was 10 µM (active). Take `C(=N\Nc1ccc2ccccc2n1)/c1ccc2c(c1)OCCO2`: the Potency entry is “inactive”. Consider `CC(Sc1nc2ccccc2c(=O)n1CC1CCCO1)C(=O)N(C)c1ccccc1` (stereo not drawn), for which the Potency entry is “inactive”. As to `CC(=O)c1sc(NC(=O)c2cc(-c3ccccc3)nn2-c2ccccc2)nc1C`, the Potency entry was “inactive”. For `COc1cccc2sc(N3CCN(c4nc5ccccc5s4)CC3)nc12` the value was “inactive”; for `COC(=O)c1ccc(COc2ccc(/C=N/NC(N)=S)cc2)o1`, “inactive”; for `CC(=O)NNC(=S)NC(=O)C(c1ccccc1)c1ccccc1`, “inactive”.

As for `O=c1[nH]c(SCc2ccccc2Cl)nc2c1cnn2-c1ccccc1`, the Potency result is “inactive”. As to `COc1ccc(Oc2ncc3nc(-c4ccc(Cl)cc4)c(=O)n(CCC#N)c3n2)cc1`, the Potency entry was “inactive”. For `CC(C)(C)c1ccc(C(=O)O/N=C(\N)c2ccccc2)cc1` the value was “inactive”; for `CN(CC(=O)Nc1ccc(Cl)cc1)CC(=O)Nc1sc2c(c1C(N)=O)CCC2`, “inactive”. The figure for `O=C(/C=C\Nc1ccc2c(c1)OCO2)c1ccc2c(c1)OCO2` is 17.8 µM (active); for `CCOc1ccccc1/C=N/n1c(C)nc2ccccc2c1=O` it is “inactive”. For the compound `COC(=O)c1[nH]c2ccccc2c1NC(=O)CN1CCN(c2cccc(OC)c2)C(C)C1` (stereo not drawn), the Potency is 28.2 µM (active).

Turning to `COc1cc(/C=C(\C#N)c2nc3ccccc3[nH]2)cc(Cl)c1OCc1ccccc1Cl`, the Potency entry was “inactive”. For `O=C1CN=C(c2ccc(Br)cc2)c2c(sc3c2CCCC3)N1CCN1CCCCC1` the value was “inactive”; for `Cc1nn(Cc2ccc(Cl)cc2)c(=O)n1N(C)c1ncc(C(F)(F)F)cc1Cl`, “inactive”. With `CC(C(=O)Nc1ccccc1-c1ccccc1)N(C)Cc1nc2ccccc2c(=O)[nH]1` (stereo not drawn), the Potency entry is “inactive”. Regarding `Cc1ccc(Nc2c(C(C)C)c(C)c(C#N)c3nc4ccccc4n23)cc1`, the Potency entry is “inactive”. On to `O=C(NCCc1ccc(F)cc1)C(=O)NCC(c1cccs1)S(=O)(=O)c1ccccc1` (stereo not drawn), for which the Potency result was “inactive”. As for `NC(=O)c1ccsc1NC(=O)CCS(=O)(=O)c1ccc(F)cc1`, the Potency entry was “inactive”. Consider `CS(=O)(=O)c1ccc(C(=O)Nc2ccc(-c3nc4ccccc4[nH]3)cc2)cc1`, for which the Potency entry is “inactive”. Turning to `CN1/C(=C\C(=O)COC(=O)CNC(=O)c2ccc3ccccc3c2)C(C)(C)c2ccccc21`, the Potency result was “inactive”. For `COc1cc(/C=C(/C#N)c2nc3ccccc3[nH]2)ccc1OCC(=O)Nc1ccccc1C` the value was “inactive”.

In the case of `CCCn1nc(C(=O)Nc2nc(-c3ccccn3)cs2)c2ccccc2c1=O`, the Potency result is “inactive”. For `CC(=O)C1=C(c2ccc(F)cc2)N(C(C)=O)n2c(nnc2C2CCCCC2)S1`, the Potency result is “inactive”. The entry for `COCC(C)n1c(C)cc(C(=O)COC(=O)c2cc(=O)[nH]c3ccccc23)c1C` (stereo not drawn) is “inactive”; for `FC(F)(F)c1ccccc1N1CC1c1ccncc1` (stereo not drawn) it is “inactive”; for `CCOc1ccc(-c2nnc3ccc(SC(C)C)nn23)cc1` it is “inactive”. Turning to `Cc1cc(NC(=O)c2ccc(N(C)S(=O)(=O)c3ccccc3)cc2)no1`, the Potency entry is “inactive”. In the case of `COc1ccccc1-c1nc(-c2ccccc2)nc(N2CCN(C)CC2)c1C#N`, the Potency entry is “inactive”. In the case of `CCCc1cnc(N2CCN(C(=O)c3ccc(F)cc3)CC2)nc1`, the Potency result was “inactive”. For `c1nc(NCc2ccc3c(c2)OCO3)c2cc(-c3ccc4c(c3)OCCO4)ccc2n1` the value was “inactive”. Regarding `COc1ccccc1N1CCN(Cc2cc(=O)oc3cc(C)ccc23)CC1`, the Potency entry was “inactive”. Consider `COc1cccc(NC(=S)NCc2cccs2)c1`, for which the Potency result is “inactive”. The entry for `O=C(Nc1nc(-c2ccc(S(=O)(=O)N3CCCC3)cc2)cs1)C1COc2ccccc2O1` (stereo not drawn) is “inactive”; for `Cc1ccc2nc(-c3ccc(NC(=O)CCS(=O)(=O)c4ccccc4)cc3)sc2c1` it is 10 µM (active). In the case of `O=C(COc1ccc(Br)cc1)N1CCN(c2ccccc2)CC1`, the Potency result was “inactive”. Turning to `COc1cc(SC)ccc1C(=O)Nc1ccc(Br)cn1`, the Potency was 8.91 µM (active).

On to `COC(=O)c1ccc2nc(-c3ccc(C#N)cc3)c(Cc3ccsc3)n2c1`, for which the Potency entry is “inactive”.

Take `COc1ccc(-c2nc(NC(=O)c3c(C)noc3C)sc2C)cc1`: the Potency result was “inactive”. For `FC(F)(F)c1nnc(-c2ccccc2)nc1Oc1ccc(Cl)cc1Cl` the value was “inactive”.

Consider `N#C/C(=C\c1ccc(N2CCOCC2)o1)c1nc2ccccc2[nH]1`, for which the Potency was 10 µM (active). As to `O=C(Nc1cccc(C(F)(F)F)c1)c1ccc2c(c1)nnn2C1CCCC1`, the Potency was 12.6 µM (active). On to `O=C(c1ccco1)N1CCN(c2ncnc3c(-c4ccc(Cl)cc4)nsc23)CC1`, for which the Potency entry was “inactive”.

`COc1ccc(-c2ccc(C(=O)N3CCN(C)CC3)c3occc23)c(C)c1`: the Potency result is “inactive”. Turning to `O=C(Nc1cccc(S(=O)(=O)N2CCCCC2)c1)c1cnccn1`, the Potency entry is “inactive”. With `Cc1ccccc1OCc1n(CC(=O)OC2CC(C)CCC2C(C)C)c2ccccc2[n+]1C` (stereo not drawn), the Potency is 17.8 µM (active).

For the compound `Cc1ccc2nc(-c3ccc(NC(=O)COC(=O)c4cncc(Br)c4)cc3)sc2c1`, the Potency was 17.8 µM (active).

Regarding `Cc1cc(=S)nc(-c2ccccn2)[nH]1`, the Potency entry was “inactive”. Consider `Cc1cc(N2CCN(C(=O)c3ccco3)CC2)n2nc(-c3cccc(Cl)c3)cc2n1`, for which the Potency was 22.4 µM (active). In the case of `CN1CCN(c2ccc(NC(=O)c3ccc4ccccc4c3)cc2)CC1`, the Potency was 22.4 µM (active).

For `COc1cccc(/C=N/Nc2ncnc(N)c2[N+](=O)[O-])c1OC`, the Potency was 7.94 µM (active). In the case of `Cc1cc(C(=O)C(=O)N(C)C)c(C)n1-c1ccc([N+](=O)[O-])cc1`, the Potency result was “inactive”. The entry for `COc1ccc(-c2cnc(SCC(=O)Nc3ccc4c(c3)OCO4)n2Cc2ccco2)cc1` is “inactive”; for `Cc1cc2ncc(-c3cccs3)nc2cc1C` it is 11.2 µM (active); for `COc1cc(/C=C2/C(=O)ON=C2c2ccccc2)ccc1O` it is “inactive”.

On to `COc1ccc(-c2noc(CN(C(=O)c3cccs3)C(C)C)n2)cc1`, for which the Potency entry is “inactive”. Regarding `CC(=O)c1cccc(NC(=O)CN2CCc3cc4c(cc3C2C)OCCCO4)c1` (stereo not drawn), the Potency result is “inactive”. As to `O=C(Nc1ccc(NC(=O)c2cc3ccccc3o2)cc1)c1ccc2c(c1)OCCO2`, the Potency entry is “inactive”.

With `Cc1ccc(NC(=O)c2ccc(NC(=O)c3ccccc3)cc2)cc1C`, the Potency entry was “inactive”.

As to `Cc1cc(C)nc(NS(=O)(=O)c2ccc(-n3cccc3)cc2)n1`, the Potency result was “inactive”.
